Data reported in PubChem BioAssay (EPA / NIEHS).
Values joined by “and” are separate entries in the source; they are usually repeats but may differ in a detail not shown here. Equal entries are not always repeated. Results filed as inconclusive are left out. Where a structure was tested more than once in an assay, its records may differ in their call. Active and inactive are the calls of the source. How the source made its calls, unless noted: active means hit-call score of the fitted dose curve at least 0.9, where 1 is the maximum; inactive means score below 0.9.

Columns and labels:
[1] = BSK_BT_PBMCCytotoxicity: PBMC Cytotoxicity Assessment in the BioMAP Diversity Plus: BT Assay (AID 2284225); settings: primary human B cells with PBMC;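 further: PBMC viability measured by Alamar Blue dye reduction fluorescence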
Summary of the method: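 75,000 cells/well; cpd 1 h → SEB + TSST-1 (20 ng/mL final each) → 90 h → Alamar Blue 6 h → fluor. 546/580 nm. DMSO = neg. control/baseline.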

[2] = read-out: Secreted IgG (sIgG), gene 3500; test: BSK_BT_sIgG: BioMAP Diversity Plus: BT Assay for Secreted IgG (sIgG) Biomarker Activity (AID 2284226); settings: primary human B cells with PBMC
Summary of the method: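 Secreted IgG from a human primary B cell–PBMC co-culture was measured by ELISA 24 hours after dosing, with DMSO defining baseline activity.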

[3] = BSK_BT_Bcell_Proliferation: Viability Assessment in the BioMAP Diversity Plus: BT Assay for B cell Proliferation (AID 2284227); settings: primary human B cells with PBMC
Summary of the method: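 Using a human primary B cell–PBMC co-culture, the assay measures total protein by sulforhodamine B absorbance as a gauge of proliferation after 72 h. Analysis followed the positive fitting direction with DMSO as baseline.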

[4] = read-out: Interleukin 6 (IL6), IL6 (gene 3569); test: BSK_BT_xIL6: BioMAP Diversity Plus: BT Assay for Interleukin 6 (IL6) Biomarker Activity (AID 2284228); settings: primary human B cells with PBMC
Summary of the method: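 IL-6 secretion measured (Luminex xMAP) in human primary B cell + PBMC co-culture at 24 h of chemical exposure; DMSO served as negative control and activity baseline, with curves fitted for increase.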

[5] = read-out: Interleukin 17A (IL17A), IL17A (gene 3605); test: BSK_BT_xIL17A: BioMAP Diversity Plus: BT Assay for Interleukin 17A (IL17A) Biomarker Activity (AID 2284229); settings: primary human B cells with PBMC
Summary of the method: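 Human primary B cells plus PBMC, treated 24 h with chemicals; supernatant IL-17A quantified on Luminex xMAP beads. Gain of signal over DMSO control scored as activity.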

[6] = read-out: Tumor necrosis factor (Homo sapiens) (UniProt P01375); test: BSK_BT_xTNFa: BioMAP Diversity Plus: BT Assay for Tumor necrosis factor alpha (TNF-alpha) Biomarker Activity (AID 2284230); settings: primary human B cells with PBMC
Summary of the method: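 Endpoint derived in the positive direction versus DMSO vehicle. Cells: B cells together with PBMC, exposed 24 h before TNF-alpha in the medium was read on the Luminex xMAP platform.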

[7] = read-out: Vascular cell adhesion molecule 1 (VCAM1), VCAM1 (gene 7412); test: BSK_MyoF_VCAM1: BioMAP Diversity Plus: MyoF Assay for Vascular cell adhesion molecule 1 (VCAM1) Biomarker Activity (AID 2284231); settings: primary human lung fibroblasts
Summary of the method: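 VCAM-1 levels, lung fibroblasts, ELISA, 24 h exposure, increase scored relative to DMSO.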

[8] = read-out: Collagen I, COL1A1 (gene 1277); test: BSK_MyoF_CollagenI: BioMAP Diversity Plus: MyoF Assay for Collagen I Biomarker Activity (AID 2284238); settings: primary human lung fibroblasts
Summary of the method: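 Measured by ELISA: Collagen I from human lung fibroblasts 24 h after compound addition, analysed for signal gain with DMSO as baseline; overt toxicity read from SRB staining of parallel cultures at the same time.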

[9] = read-out: Collagen III, COL3A1 (gene 1281); test: BSK_MyoF_CollagenIII: BioMAP Diversity Plus: MyoF Assay for Collagen III Biomarker Activity (AID 2284239); settings: primary human lung fibroblasts
Summary of the method: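 Multiplexed cell assay in lung fibroblasts, harvested at 24 h post-dose. Collagen III detected by ELISA, with positive-direction fitting relative to DMSO vehicle.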

[10] = read-out: Interleukin 17F (IL17F), IL17F (gene 112744); test: BSK_BT_xIL17F: BioMAP Diversity Plus: BT Assay for Interleukin 17F (IL17F) Biomarker Activity (AID 2284243); settings: primary human B cells with PBMC
Summary of the method: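 Luminex readout of IL-17F secretion, 24 h; cells: human B cells with PBMC; positive-direction analysis, DMSO control.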

[11] = read-out: Actin alpha 1 (ACTA1), ACTA1 (gene 58); test: BSK_MyoF_ACTA1: BioMAP Diversity Plus: MyoF Assay for Actin alpha 1 (ACTA1) Biomarker Activity (AID 2284244); settings: primary human lung fibroblasts
Summary of the method: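 Measured by ELISA: alpha-smooth muscle actin in human primary lung fibroblasts 24 h after dosing, with DMSO as baseline and upward signal change as the fitted direction.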

[12] = CCTE_Mundy_HCI_Cortical_Synap_Neur_Matur_CellBodySpotCount: CCTE's Synaptogenesis and Neurite Maturation Assay in rat cortical cells for Cell Body Spot Count, Mundy Lab (AID 2284223)
Summary of the method: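 Chemicals were applied to AraC-treated rat primary cortical cells at DIV 7 and measured at DIV 12. Fixed cells were labelled for MAP2, synaptophysin and nuclei, and high-content imaging gave cell body synaptophysin spot counts per neuron relative to DMSO.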

[13] = CCTE_Mundy_HCI_hNP1_Pro_ResponderAvgInten: CCTE's Proliferation Assay in human neuroprogenitor cells, Mundy Lab (AID 2284224; active means hit-call score of the fitted dose curve at least 0.9, where 1 is the maximum;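 further: human neural progenitor cells hNP1 derived from WA09 embryonic stem cells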)
Summary of the method: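 Human neuroprogenitors (hNP1, WA09 lineage) receive test chemical after 40 to 44 hours of attachment. A four-hour BrdU pulse begins twenty hours later, followed by fixation and high content imaging; signal is referenced to DMSO controls.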

[14] = CCTE_Mundy_HCI_Cortical_NOG_NeuronCount: CCTE's Neurite Outgrowth Assay in rat cortical cells for Neuron Count, Mundy Lab (AID 2284236; active means hit-call score of the fitted dose curve at least 0.9, where 1 is the maximum;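 further: neurons counted by imaging betaIII-tubulin and Hoechst stained cortical cells; cells exposed to compound for about 48 hours before fixation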)
Summary of the method: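 Read-out: neuron number by high-content imaging of betaIII-tubulin (Alexa Fluor-488) and Hoechst-labelled rat primary cortical cells.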

[15] = CCTE_Mundy_HCI_Cortical_NOG_BPCount: CCTE's Neurite Outgrowth Assay in rat cortical cells for Branch Point Count, Mundy Lab (AID 2284237);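 on AC50: branch points counted about two days after chemical exposure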
Summary of the method: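 Measured 50.33 h after dosing, this morphology endpoint uses rat primary cortical cultures labelled for betaIII-tubulin. Branch points are quantified by high-content imaging, with DMSO as negative control and baseline.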

[16] = CCTE_Mundy_HCI_hNP1_Casp3_7: CCTE's Caspase-Glo 3/7 Assay in human neuroprogenitor cells for Apoptosis, Mundy Lab (AID 2284240)
Summary of the method: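 Neuroepithelial-lineage stem cells from WA09 embryonic cells were treated with chemicals after 40–44 h of culture. Twenty-four hours later, caspase-3/7 activation was detected luminescently after a 30 min room-temperature reagent step, with DMSO as baseline.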

[17] = CCTE_Mundy_HCI_Cortical_Synap_Neur_Matur_NeuronCount: CCTE's Synaptogenesis and Neurite Maturation Assay in rat cortical cells for Neuron Count, Mundy Lab (AID 2284242; active means hit-call score of the fitted dose curve at least 0.9, where 1 is the maximum;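 on AC50: neuron number from Hoechst nuclei and MAP2 staining by high-content imaging; hits reduce neuron count versus DMSO baseline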)
Summary of the method: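 Imaging-based neuron count in rat cortical cultures after chemical exposure from DIV 7 to DIV 12, with AraC added at DIV 5. Activity is fitted relative to DMSO.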

[18] = UKN4_HCS_LUHMES_cell_viability: Viability Assessment in the University of Konstanz (UKN) Leist Lab Neurite Outgrowth Assay in human LUHMES cells (UKN4) (AID 2284232)
Summary of the method: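 Human dopaminergic-model LUHMES neurons were exposed to chemicals for 24 h after a 2-day differentiation. Viability was scored by imaging Hoechst H-33342 staining, with activity fitted in both directions relative to DMSO controls.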

[19] = CCTE_Mundy_HCI_hNP1_CellTiter: CCTE's Cell Titer-Glo 2 Assay in human neuroprogenitor cells for Viability, Mundy Lab (AID 2284241; active means hit-call score of the fitted dose curve at least 0.9, where 1 is the maximum)
Summary of the method: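 Measures ATP content in human neural progenitors derived from WA09 embryonic cells. Read-out at 26.5 hours after dosing, with DMSO serving as the negative control and baseline.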

Measured: AC50

Tumor necrosis factor (Homo sapiens), sequence (P01375 whole entry, looked up): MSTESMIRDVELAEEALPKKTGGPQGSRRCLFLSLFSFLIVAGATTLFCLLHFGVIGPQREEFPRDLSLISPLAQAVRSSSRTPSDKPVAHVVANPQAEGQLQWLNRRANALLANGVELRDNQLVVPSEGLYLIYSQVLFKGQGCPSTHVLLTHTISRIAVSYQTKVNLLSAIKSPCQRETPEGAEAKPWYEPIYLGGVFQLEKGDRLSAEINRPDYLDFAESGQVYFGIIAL

Oc1cccc(-c2ccccc2)c1
inactive: [1] | [2] | [3] | [4] | [5] | [6] | [10]
active: [7] 32.3 µM | [8] 20 µM | [9] 31.3 µM | [11] 33.6 µM

CC1(C)[C@H](C(=O)O[C@H](C#N)c2cccc(Oc3ccccc3)c2)[C@@H]1/C=C(\Cl)C(F)(F)F
active: [12] 3.52 µM | [2] 25.1 µM and 28.9 µM | [4] 17.1 µM and 8.49 µM | [5] 17.1 µM | [15] 20.2 µM | [17] 3.56 µM | [10] 17.1 µM and 14.6 µM
inactive: [13] | [1] | [3] | [5] | [6] | [7] | [14] | [8] | [9] | [16] | [11]

CCOP(=O)(OCC)SCCSCC
not listed: [12] | [13] | [14] | [15] | [16] | [17] | [18] | [19]
inactive: all other assays above

COCC(=O)N(c1c(C)cccc1C)[C@H](C)C(=O)OC
not listed: [12] | [13] | [14] | [15] | [16] | [17] | [18] | [19]
inactive: all other assays above

CCOP(=O)(OCC)OC(=CCl)c1ccc(Cl)cc1Cl
active: [2] 20 µM | [4] 10.4 µM | [7] 31.2 µM | [8] 35.8 µM | [9] 30.7 µM | [11] 30.5 µM
inactive: [1] | [3] | [5] | [6] | [10]

CCC(C)(C#N)N=NC(C)(C#N)CC (stereo unspecified)
not listed: [12] | [13] | [14] | [15] | [16] | [17] | [18] | [19]
inactive: all other assays above

CCN(CC)C(=O)C(Cl)=C(C)OP(=O)(OC)OC
active: [9] 0.016 µM | [11] 0.0702 µM
inactive: [1] | [2] | [3] | [4] | [5] | [6] | [7] | [8] | [10]

Cc1cc(C(F)(C(F)(F)F)C(F)(F)F)ccc1NC(=O)c1cccc(I)c1C(=O)NC(C)(C)CS(C)(=O)=O
inactive: [12] | [13] | [18] | [14] | [15] | [16] | [19]

CC(C)[C@@H](Nc1ccc(C(F)(F)F)cc1Cl)C(=O)OC(C#N)c1cccc(Oc2ccccc2)c1 (stereo partly specified)
inactive: [12] | [15] | [16] | [19] | [17]

[Cl][Sn]([c]1ccccc1)([c]1ccccc1)[c]1ccccc1
active: [1] 0.617 µM | [2] 0.313 µM | [3] 0.423 µM | [4] 0.456 µM | [5] 0.204 µM | [6] 0.495 µM | [7] 0.0907 µM | [8] 0.0894 µM | [9] 0.402 µM | [10] 302 nM | [11] 0.102 µM

C#CCOC(=O)/C=C(C)/C=C/CC(C)CCCC(C)C (stereo unspecified)
inactive: [1] | [3] | [4] | [5] | [6] | [8] | [9] | [10]
active: [2] 20 µM | [7] 20 µM | [11] 16.4 µM

Cc1cc(Cl)ccc1OC(C)C(=O)O (stereo unspecified)
not listed: [12] | [13] | [14] | [15] | [16] | [17] | [18] | [19]
inactive: all other assays above

Cc1ccccc1OP(=O)(Oc1ccccc1)Oc1ccccc1
inactive: [1] | [3] | [4] | [5] | [6] | [10]
active: [2] 30.9 µM | [7] 33 µM | [8] 36.9 µM | [9] 28.2 µM | [11] 20 µM

CC(C)N(C(=O)CCl)c1ccccc1
active: [1] 20 µM | [2] 7.82 µM | [3] 9.93 µM | [4] 12.3 µM | [5] 5.91 µM | [6] 12 µM | [7] 2.36 µM | [8] 3.62 µM | [9] 1.12 µM | [10] 8760 nM | [11] 2.84 µM
